# Experimental data as given in PubChem BioAssay AID686979 (National Center for Advancing Translational Sciences (NCATS), 2013).
# Hit rate of the full screen: of about 420,000 compounds, about 50,000 (12%) were called active. About 26% were inconclusive and are not listed. Shown is part of a subset that was picked to be rich in actives. Values without a mark were called inactive. The call rests on the fitted dose curve; in most records, active means well fitted inhibition curve with a large enough effect; inconclusive means small, poorly fitted or top-dose-only effect; inactive means flat fitted curve, though single readings scatter.
# Experiment: qHTS for Inhibitors of human tyrosyl-DNA phosphodiesterase 1 (TDP1): qHTS in cells in presence of CPT; further: nearly all actives have a fitted effect of over 55% in size
# Settings: chicken DT40 Tdp1-/-;hTDP1 cells + 20 nM CPT, ATP luminescence, 48 h; series mostly up to 46.2 µM; activity change, negative = growth inhibition: at the top concentration
# Procedure, shortened: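 Chicken DT40 Tdp1-/- cells complemented with human TDP1, 400 cells/well, exposed to compounds plus 20 nM camptothecin for at least 48 h at 37 C; viability read as ATP content by CellTiter-Glo luminescence.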
# On the % scale 0 is the no-effect control and ±100 the full control effect; potency means the concentration at half of the fitted maximal effect.
SMILES,"activity change, negative = growth inhibition [%]",Potency
O=C(Nc1cccc(F)c1)N1CCC2(CC1)CCN(S(=O)(=O)c1ccccc1)CC2,-27.3,
COc1ccc2nc(SCc3ccccc3)nc(C)c2c1,6.25,
CCn1nc(C)c(NC(=O)/C=C/c2ccc(OC)c(COc3ccc(Br)cc3)c2)c1C,,16.4 µM (active)
O=[N+]([O-])c1ccc(NC(=S)N2CCN(c3ccccn3)CC2)cc1,,16.4 µM (active)
CC(C)CNC(=O)C1(C)CCCN1C(=O)CSc1ccccc1 (centres undefined),-17.6,
COCCN(CCOC)c1nc(N)c2c(N)nc3c(c2c1C#N)CC(=O)N3Cc1ccc(Cl)cc1,-6.53,
O=C(Nc1cccnc1Oc1ncnc2cc(Cl)ccc12)c1ccc(F)cc1,8.31,
Cc1c(Cl)cccc1NC(=S)NCC(O)c1ccccc1 (centres undefined),4.14,
CCN(c1ccccc1)S(=O)(=O)c1ccc(NC(=O)C(C)(C)C)cc1,-28.5,
O=C(NNC1=NCCC1)c1cccc(S(=O)(=O)N2CCCCC2)c1,-3.42,
COC(=O)Cc1c(O)ccn(Cc2cccc(C(F)(F)F)c2)c1=O,19.8,
Cc1ccc(OCCNC(=O)CNC(=O)c2ccc(C)c(C)c2)cc1,5.02,
CC1Cn2c(nnc2-c2cccs2)S1 (centres undefined),-6.6,
CC(Oc1ccc(Br)cc1)C(=O)NC1CCCCCC1 (centres undefined),-21.9,
O=c1ccc2cc(S(=O)(=O)Nc3ccccc3F)ccc2o1,-5.21,
COc1ccccc1C1C(C(=O)N2CCCCC2)=C(C)Nc2nc3ccccc3n21 (centres undefined),-13.4,
O=C(O)CN1CCN(C(c2ccccc2)c2ccccc2)CC1,-0.379,
COc1ccc(CCC(=O)NCCc2csc(-c3ccc(Cl)cc3)n2)cc1,,23.1 µM (active)
O=C(CSc1ncccn1)N1CCCC1,-6.15,
O=C(Cn1c(=O)n(-c2ccc(F)cc2)c(=O)c2sc3ccccc3c21)NC1CCCC1,-6.01,
C=CCn1c(SCC(=O)NCCCO)nc2sc3c(c2c1=O)CCC3,11.1,
Cc1oc2ccc(O)c(CN3CCC(C)CC3)c2c1C(=O)Nc1ccccc1,,14.6 µM (active)
O=C(CC1Oc2ccc(Cl)cc2NC1=O)NCc1ccccc1 (centres undefined),-14.1,

SMILES,"activity change, negative = growth inhibition [%]",Potency
COc1ccc(N(CC(=O)N2CCCCCC2)S(=O)(=O)c2ccccc2)cc1,0.579,
CCCNC(=O)C1CCC(Cn2c(=O)c3sccc3n(Cc3ccccc3F)c2=O)CC1 (centres undefined),,14.6 µM (active)
Cc1cccc(N=Nc2c(O)[nH]c3ccc(F)cc23)c1,-19.6,
CC(C)(C)C1CCc2c(sc3nc(SCC(N)=O)nc(N)c23)C1 (centres undefined),,16.4 µM (active)
O=S1(=O)CCO[C@H]2Cc3ccccc3[C@H]2N1Cc1ccccc1,-13.6,
O=C(Cc1c(O)c2ccccc2[nH]c1=O)NCc1ccccc1,1.16,
CCCn1c(=O)c2c(C(F)(F)F)cc(-c3cccs3)nc2n(CCC)c1=O,-20.2,
Cc1cccc(N(CC(=O)N2CCCC2)S(C)(=O)=O)c1C,-0.939,
COC(=O)[C@]12CCCCC=C1N(Cc1ccccc1)C(=O)[C@H](CC(=O)NCc1ccc(C)o1)C2,-20,
Cc1ccc2c(c1)N(CC(=O)NCC1CCCO1)C(=O)CO2 (centres undefined),2.88,
CCCNC(=S)N1CCC(NC(=O)c2ccc(OC)cc2)CC1,-5.72,
O=C(O)c1ccc(/C=C2\SC(=S)N(NC(=O)c3ccc(Br)cc3)C2=O)cc1,-6.8,
CC(=O)NC(CC(=O)Nc1cccc(S(=O)(=O)N2CCCC2)c1)c1ccccc1 (centres undefined),-0.692,
C=CCn1c(=N)n(CC(O)COc2ccc(OC)cc2)c2ccccc21 (centres undefined),,16.4 µM (active)
C=CCSc1ccc(S(=O)(=O)N2CCN(C)CC2)cn1,0.991,
O=C1CC(c2ccccc2)C(c2ccccc2)=NN1 (centres undefined),-12.2,
O=c1c(-c2cccs2)nc2cnc(Oc3ccccc3)nc2n1-c1ccccc1,22.1,
Cc1ccc(NS(=O)(=O)c2ccc(F)cc2)nc1,-7.37,
CC1(C)CC(=O)C=C(N2CCCC2)C1,5.46,
Cn1c(=O)[nH]c(=O)c2c1nc(CN(Cc1ccccc1)Cc1ccccc1)n2CCN1CCOCC1,-16.8,
O=C(CN(C(=O)CCC(=O)Nc1nccs1)c1ccc(F)cc1)NCc1ccc2c(c1)OCO2,-19.5,
N#CCc1ccc(OC(=O)c2cccnc2)cc1,-0.983,
O=C(O)CCC(=O)NCc1ccc2[nH]c3c(c2c1)CCCC3,-3.68,

SMILES,"activity change, negative = growth inhibition [%]",Potency
O=C(OCC(=O)N1CCCCC1)c1ccc(OC(F)(F)F)cc1,-5.48,
CCCNC(=O)CCn1cc(-c2ccc(OC)cc2)nc1CCN,-18.8,
CCOC(=O)[C@]12CCCC=C1N(Cc1ccc(Cl)cc1Cl)C(=O)[C@H](CC(=O)N1CCCCC1)C2,,20.6 µM (active)
COc1ccc(C(=O)c2oc3ccc(Br)cc3c2NC(C)=O)cc1,-24.2,
O=C(Cc1ccc(S(=O)(=O)N2CCOCC2)s1)NCCOc1ccccc1F,-23.9,
O=C(OCC(=O)N1CCCC1)c1ccc(Cl)nc1,-5.05,
CCC(=O)Nc1c(C(=O)N2CCN(c3ccc(F)cc3)CC2)oc2ccccc12,,13 µM (active)
Cc1cc(C(=O)CCl)c(C)n1CC1COc2ccccc2O1 (centres undefined),,2.06 µM (active)
c1ccc(C2CNCc3c2ccc2ccccc32)cc1 (centres undefined),,14.6 µM (active)
O=C(Nc1ccccc1C(=O)N1CCCCCC1)c1ccccc1Cl,5.74,
CCOc1cc(-c2cc(-c3ccc(NC(C)=O)cc3)nc(N)c2C#N)ccc1O,,18.4 µM (active)
Cc1ccc(/C=N/NC(=O)c2sccc2OCc2ccc(F)cc2)cc1,,16.4 µM (active)
Cc1cc(O)c(C(c2ccccc2)N2CCN(c3ccccc3F)CC2)c(=O)n1Cc1ccco1 (centres undefined),-9.48,
O=C(C1CC(=O)N(C2CCCC2)C1)N1CCN(c2cccc(C(F)(F)F)c2)CC1 (centres undefined),,14.6 µM (active)
CC(C)(C)CC(=O)Nc1nc(C(N)Cc2ccc(C(F)(F)F)cc2)cs1 (centres undefined),,23.1 µM (active)
NS(=O)(=O)c1ccc(CCNC(=O)c2ccc([N+](=O)[O-])cc2[N+](=O)[O-])cc1,-18.8,
NNC(=O)c1oc2nc(-c3ccccc3)cc(-c3ccco3)c2c1N,-7.63,
COc1ccc(NC(=O)C(CC(C)C)NC(=O)C2CCC(C)CC2)cc1 (centres undefined),-10.8,
Cc1cc(C(=O)NCCc2ccc(Cl)cc2)n(-c2ccccc2)n1,,20.6 µM (active)
C/C=C/C1=C(C(=O)O)N2C(=O)[C@@H](NC(=O)[C@H](N)c3ccc(O)cc3)[C@H]2SC1,22.8,
CCCCn1c(=N)c(S(=O)(=O)c2ccccc2)cc2c(=O)n3cccc(C)c3nc21,0.133,
O=c1c(-c2ccccc2Cl)c[nH]n1-c1ccccc1,-13.2,
Cc1ccc(Nc2nnc(SC(C)C(=O)NC3CC3)s2)cc1 (centres undefined),-20.3,
